Molecules are shown by their SMILES. Inconclusive results are not listed. Values without a mark were called inactive. Calls of active or inactive are those of the source. The call rests on the fitted dose curve; in most records, active means well fitted cell-killing curve with a large enough effect; inconclusive means small, poorly fitted or top-dose-only effect, or effect the other way; inactive means no such curve, though single readings can be large or run the other way.
Potency means the concentration at half of the fitted maximal effect.

The nature of this assay: Quantitative High-Throughput drug screen in 47 multiple myeloma cell lines against the NCATS MIPE library collection: Delta47_JCRB cell viability assay (AID 1918925; further: nearly all actives have a fitted effect of over 45% in size). The conditions noted are these: Delta47 myeloma viability, CellTiter-Glo ATP, 48 h; series mostly up to 45.8 µM; viability (% of DMSO): at the top concentration. The text has this: PI: Beverly A. Mock Ph.D.
Laboratory of Cancer Biology and Genetics,
Center for Cancer Research, National Cancer Institute,
National Institute of Health, Bethesda, Maryland
Drug resistance and disease progression are common in multiple myeloma (MM) patients, underscoring the need for new therapeutic combinations. […] We hypothesized that effective combinations would reduce MYC expression and enhance p16 activity. […] These preclinical data identify potentially useful drug combinations for evaluation in drug-resistant MM and reveal potential mechanisms of combined drug sensitivity.
Described herein is the primary MIPE qHTS used to cherrypick compounds. Validated compounds were then further tested for potential synergistic activiy.
[1] Peat TJ, Gaikwad SM, Dubois W, Gyabaah-Kessie N, Zhang S, Gorjifard S, Phyo Z, Andres M, Hughitt VK, Simpson RM, Miller MA, Girvin AT, Taylor A, Williams D, D'Antonio N, Zhang Y, Rajagopalan A, Flietner E, Wilson K, Zhang X, Shinn P, Klumpp-Thomas C, McKnight C, Itkin Z, Chen L, Kazandijian D, Zhang J, Michalowski AM, Simmons JK, Keats J, Thomas CJ, Mock BA. Drug combinations identified by high-throughput screening promote cell cycle transition and upregulate Smad pathways in myeloma. Cancer Lett. 2023 Aug 1;568:216284. doi: 10.1016/j.canlet.2023.216284. Epub 2023 Jun 24. PMID: 37356470; PMCID: PMC10408729.
SEQUENCE No. (e.g., 1, 2, 3, etc.); […] (e.g., Cells, Incubation, Reagent, etc.); VALUE and DESCRIPTION.
1; Cells; 5 uL; white, solid bottom 1536-well Greiner assay plate.
2; Compounds; 23 nL; Kalypsis pin tool (Wako USA) equipped with a 1536-well pin head to transfer to the assay plates.
3; Incubation; 48 hours; 37C incubation.
4; Reagent;5uL; CellTiter Glo (Promega).
5; Detector; 425V; Luminescence; Viewlux PerkinElmer.
NOTES (numbers refer to Sequence numbers above)
1. The cell-based screening methods employed in this study were like those previously published. Briefly, the corresponding myeloma cell lines were screened in 1,536-well plates with 500 cells, 5-uL per well for inhibition of cell viability (assessed by measuring ATP levels with CellTiterGlo).
2. NCATS MIPE 4.0 library of approved and investigational drugs were added using the Kalypsis pin tool. Wells treated with DMSO only for 100% viability and media only wells for 0% viability were used as controls.
3. The assay plates were covered and incubated for 48 hours in a 37C, 5% CO2 incubator with controlled humidity.
4. After 48 hours, CellTilter-GloTM luminescent substrate mix (Promega) reagent was added to the assay plate and plates we incubated for 5 min at room temperature.
5. Signal was measured as median relative luminescence units on a ViewLux (PerkinElmer) multiplate reader.
[1] Heske CM, Davis MI, Baumgart JT, Wilson K, Gormally MV, Chen L, Zhang X, Ceribelli M, Duveau DY, Guha R, Ferrer M, Arnaldez FI, Ji J, Tran HL, Zhang Y, Mendoza A, Helman LJ, Thomas CJ. Matrix Screen Identifies Synergistic Combination of PARP Inhibitors and Nicotinamide Phosphoribosyltransferase (NAMPT) Inhibitors in Ewing Sarcoma. Clin Cancer Res. 2017 Dec 1;23(23):7301-7311. doi: 10.1158/1078-0432.CCR-17-1121. Epub 2017 Sep 12. PMID: 28899971; PMCID: PMC6636827.
As for `NC(=O)c1cnccn1`, the “viability (% of DMSO)” value is 118%.
For the molecule `CC[C@H](Nc1ncnc2nc[nH]c12)c1nc2cccc(F)c2c(=O)n1-c1ccccc1`, the Potency is 5.26 µM (active).
Take `Nc1ccc(S(=O)(=O)Nc2ccnn2-c2ccccc2)cc1`: the “viability (% of DMSO)” value was 137%.
For `Clc1cccc(Cl)c1NC1=NCCN1`, the “viability (% of DMSO)” value is 101%.
For the molecule `NC(=O)c1ccc(-c2nc(-c3ccc4c(c3)OCO4)c(-c3ccccn3)[nH]2)cc1`, the “viability (% of DMSO)” value was 110%.
On the same count and under the same terms, to `CC(C[N+](C)(C)C)OC(N)=O` (stereo not given) belongs 106%.
Regarding `NC(=O)c1ccc(I)c([N+](=O)[O-])c1`, the Potency was 18.7 µM (active).
Take `CNCc1ccc(-c2[nH]c3cc(F)cc4c3c2CCNC4=O)cc1`: the “viability (% of DMSO)” value was 90.3%.
On to `Cc1cccc(-c2nn(C(=S)Nc3ccccc3)cc2-c2ccnc3ccccc23)n1`, for which the Potency was 16.6 µM (active).
Take `CCOc1cc(N2CCC(O)CC2)ccc1Nc1ncc2c(n1)N(C)c1ccccc1C(=O)N2C`: the Potency is 4.18 µM (active).
Take `CCCn1c(=O)c2[nH]c(C34CC5CC3C[C@@H](C5)C4)nc2n(CCC)c1=O`: the “viability (% of DMSO)” value was 131%.
`COc1cccc2cc(-c3nc(C4CCC(C(=O)O)CC4)n4ncnc(N)c34)[nH]c12` (stereo not given): the Potency is 0.469 µM (active).
Consider `CCCCNc1cc(C(=O)O)cc(S(N)(=O)=O)c1Oc1ccccc1`, for which the “viability (% of DMSO)” value is 119%.
As to `Cc1cc2c(C(C)C)c(O)c(O)c(C=O)c2c(O)c1-c1c(C)cc2c(C(C)C)c(O)c(O)c(C=O)c2c1O`, the Potency was 8.33 µM (active).
Turning to `CCC(=O)N[C@H]1CC[C@H](C(=O)N(C)c2ccc(-c3nc4ccccc4o3)cc2)C1`, the Potency was 8.33 µM (active).
In the case of `Cc1c(CN2CCN(C(=O)C(C)C)CC2)sc2c(N3CCOCC3)nc(-c3cnc(N)nc3)nc12`, the Potency was 0.0469 µM (active).
In the case of `CCOc1cc(C=C2C(=O)N(c3ccccc3)N=C2C)cc(Cl)c1OCC(=O)OC`, the Potency was 9.35 µM (active).
Turning to `O=C(Nc1ccc(F)c(C(F)(F)F)c1)Nc1nnc(-c2ccncc2)s1`, the Potency is 2.96 µM (active).
Consider `CS(=O)(=O)Oc1ccc2c(NC(N)=O)c(C(=O)c3ccc(Cl)cc3Cl)oc2c1`, for which the Potency was 14.8 µM (active).
Consider `Cc1ccc(N(CC2=NCCN2)c2cccc(O)c2)cc1`, for which the “viability (% of DMSO)” value is 103%.
Turning to `CC(C)OC(=O)C1=CN(C(=O)c2ccc(F)c(F)c2)CC(C)(C)c2c1[nH]c1ccccc21`, the “viability (% of DMSO)” value is 87.8%.
For the molecule `CCCS(=O)(=O)Nc1ccc(F)c(C(=O)c2c[nH]c3ncc(-c4ccc(Cl)cc4)cc23)c1F`, the Potency is 8.33 µM (active).
Consider `COc1ccc([C@@H]2CC(=O)c3c(O)cc(O[C@@H]4O[C@H](CO[C@@H]5O[C@@H](C)[C@H](O)[C@@H](O)[C@@H]5O)[C@@H](O)[C@H](O)[C@@H]4O)cc3O2)cc1O`, for which the “viability (% of DMSO)” value was 118%.
In the case of `Oc1ccc(C2CNCCc3c2cc(O)c(O)c3Cl)cc1` (stereo not given), the “viability (% of DMSO)” value was 96%.
In the case of `CCOc1cc(C(=O)Nc2ccc(Cl)c(-c3nc4ccccc4[nH]3)c2)cc(OCC)c1OCC`, the Potency was 18.7 µM (active).
As to `CCn1c(-c2nonc2N)nc2cnc(Oc3cccc(NC(=O)c4ccc(OCCN5CCOCC5)cc4)c3)cc21`, the Potency was 8.33 µM (active).
Turning to `CN1CCN(CCCN2c3ccccc3Sc3ccc(C(F)(F)F)cc32)CC1`, the Potency is 4.69 µM (active).
Take `COc1ccc(C2=N[C@H](c3ccc(Cl)cc3)[C@H](c3ccc(Cl)cc3)N2C(=O)N2CCNC(=O)C2)c(OC(C)C)c1`: the Potency is 2.35 µM (active).
With `CC(C)C[C@H](NC(=O)[C@@H](O)[C@H](N)Cc1ccccc1)C(=O)O`, the Potency is 20.9 µM (active).
With `CCN(CC)CCCC(C)Nc1ccnc2cc(Cl)ccc12` (stereo not given), the “viability (% of DMSO)” value is 101%.
For the molecule `CC(C)(N)C(=O)N[C@H](COCc1ccccc1)C(=O)N1CCC2(CC1)CN(S(C)(=O)=O)c1ccccc12`, the Potency is 7.43 µM (active).
Take `Nc1cccc(S(=O)(=O)N2CCCN(S(=O)(=O)c3ccc4c(c3)OCCO4)CC2)c1`: the Potency was 0.833 µM (active).
For `Cc1cn[nH]c1`, the Potency is 0.296 µM (active).
Consider `CC(c1cc2ccccc2s1)N(O)C(N)=O` (stereo not given), for which the “viability (% of DMSO)” value was 108%.
On to `O=C(O)CCc1ccc(NCc2cccc(Oc3ccccc3)c2)cc1`, for which the “viability (% of DMSO)” value was 110%.
Consider `OC(CN1CCC(Cc2ccc(F)cc2)CC1)c1ccc(Cl)cc1` (stereo not given), for which the “viability (% of DMSO)” value was 104%.
Take `COc1ccc(COc2cc3oc(=O)c4cc(C(C)O)ccc4c3cc2OC)cc1` (stereo not given): the Potency was 11.8 µM (active).
`NNCCc1ccccc1`: the “viability (% of DMSO)” value was 117%.
For the molecule `Oc1cccc(-c2nc(N3CCOCC3)c3oc4ncccc4c3n2)c1`, the Potency is 0.0171 µM (active).
Regarding `OCCC#Cc1nc(-c2ccc(F)cc2)c(-c2ccncc2)n1CCCc1ccccc1`, the Potency is 13.2 µM (active).

(Values after PubChem BioAssay (NCATS).)
